Legend:
Conditions in all cases: concentration: 1 μM, replicates: in singlicate; n = 1
ULK3 = test system: ULK3
VEGFR2 = test system: T1, VEGFR2
T1 construct: gene KDR

VPS34 = test system: T2, VPS34
T2 construct: gene PIK3C3

VRK2 = test system: VRK2
WEE1 = test system: WEE1
WEE2 = test system: WEE2
WNK1 = test system: WNK1
WNK2 = test system: WNK2
WNK3 = test system: WNK3
WNK4 = test system: WNK4
YANK1 = test system: T3, YANK1
T3 construct: gene STK32A

YANK2 = test system: T4, YANK2
T4 construct: gene STK32B

YANK3 = test system: T5, YANK3
T5 construct: gene STK32C

YES = test system: T6, YES
T6 construct: gene YES1

YSK1 = test system: T7, YSK1
T7 construct: gene STK25

YSK4 = test system: T8, YSK4
T8 construct: gene MAP3K19

ZAK = test system: ZAK
ZAP70 = test system: ZAP70
p38-alpha = test system: T9, p38-alpha
T9 construct: gene MAPK14

p38-beta = test system: T10, p38-beta
T10 construct: gene MAPK11
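Note: KINOMEscan kinase panel screen.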

Row | Structure (SMILES) | %Inh (ULK3) [%] | %Inh (VEGFR2) [%] | %Inh (VPS34) [%] | %Inh (VRK2) [%] | %Inh (WEE1) [%] | %Inh (WEE2) [%] | %Inh (WNK1) [%] | %Inh (WNK2) [%] | %Inh (WNK3) [%] | %Inh (WNK4) [%] | %Inh (YANK1) [%] | %Inh (YANK2) [%] | %Inh (YANK3) [%] | %Inh (YES) [%] | %Inh (YSK1) [%] | %Inh (YSK4) [%] | %Inh (ZAK) [%] | %Inh (ZAP70) [%] | %Inh (p38-alpha) [%] | %Inh (p38-beta) [%]
1 | COc1cc2ncn(-c3cc(OCc4ccncc4Br)c(C(N)=O)s3)c2cc1OC [GW854278] | 36 | 31 | 58 | 24 | 0 | 18 | 19 | 35 | 64 | 0 | 0 | 0 | 0 | 0 | 0 | 61 | 15 | 0 | 4 | 0
2 | COc1cc2nccc(Nc3ccc(OCc4ccc(NC(C)=O)cc4)cc3)c2cc1OC.Cl [GW440135] | 13 | 96.2 | 0 | 35 | 29 | 12 | 2 | 16 | 39 | 0 | 0 | 4 | 0 | 11 | 0 | 0 | 10 | 16 | 18 | 0
3 | OCCCNc1nccc(-c2c(-c3cccc(C(F)(F)F)c3)nn3cc(C(F)(F)F)ccc23)n1 [GW630813] | 0 | 3 | 0 | 18 | 0 | 0 | 0 | 0 | 33 | 85 | 0 | 0 | 0 | 0 | 1 | 2 | 0 | 0 | 99.4 | 30
4 | CCn1c(-c2nonc2N)nc2ccccc21 [SB-693162/GW549034] | 20 | 40 | 2 | 0 | 0 | 0 | 0 | 39 | 0 | 6 | 46 | 0 | 0 | 0 | 0 | 87 | 0 | 0 | 23 | 1
5 | O=C(Nc1n[nH]c2nc(-c3ccccc3)c(Br)cc12)C1CC1 [SB-708998] | 11 | 2 | 0 | 0 | 0 | 0 | 2 | 0 | 9 | 0 | 7 | 10 | 11 | 12 | 0 | 95.3 | 9 | 5 | 7 | 41
6 | Nc1n[nH]c2ncc(-c3ccccc3)cc12 [SB-517081] | 14 | 16 | 0 | 11 | 17 | 2 | 12 | 0 | 27 | 35 | 9 | 0 | 23 | 20 | 8 | 52 | 25 | 0 | 13 | 0
7 | CCn1c(-c2ccoc2)nc2cnccc21 [SB-733887] | 11 | 65 | 0 | 8 | 4 | 0 | 15 | 18 | 19 | 0 | 0 | 4 | 27 | 0 | 12 | 49 | 34 | 0 | 0 | 0
8 | COc1ccc(CNC(=O)NC2CCN(c3ccnc(Nc4ccc(F)cc4)n3)C2)cc1 (stereo not drawn) [GSK1379706] | 0 | 9 | 33 | 33 | 10 | 9 | 0 | 30 | 49 | 50 | 12 | 0 | 0 | 0 | 25 | 0 | 0 | 20 | 44 | 0
9 | O=C(Nc1ccc2c(c1)OCO2)NC1CCN(c2ccnc(NCc3ccc(F)cc3)n2)CC1 [GSK1379859] | 0 | 0 | 7 | 0 | 12 | 0 | 0 | 0 | 0 | 13 | 11 | 0 | 0 | 9 | 0 | 0 | 0 | 0 | 0 | 0
